From PubChem BioAssay (NCI)
The panel holds about 83,000 compounds, 20% with a hit somewhere; the sample as a whole holds those more often.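 Plates (96-well) were seeded with cells, treated with compound at one concentration, and incubated for 48 hours before percent growth was determined.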 Active and inactive are the calls of the source. Rule for the calls: active = growth percent below 10; inactive = the rest.

test system: MDA-MB-468 breast; assay: NCI-60 one-dose screen, 48 h (100 = growth as untreated, 0 = no growth, -100 = all killed); conditions: 10 µM unless noted

| Compound | growth |
| --- | --- |
| CCN(CC)CCNc1c(C)cc(CO)c(Cl)c1C | -8.33% (active) |
| O=C1C2CC=CCC2C(=O)N1CNc1ccc(Cl)cc1 (stereo not given) | 91% (inactive) |
| Cc1ccc(N2C(=O)c3cccc4c(N)c(S(=O)(=O)O)cc(c34)C2=O)cc1 | 113% (inactive) |
| Clc1ccc2c(N3CCN(c4ccnc(NC5CCCCC5)n4)CC3)ccnc2c1 | 29.4% (inactive) |
| CSc1ccc(/C(=N/N=C(N)N)c2ccc(Cl)cc2)cc1 | -36.1% (active) |
| CCN(CCN(C)C)C(=O)CNCc1cc(C(N)=O)ccn1 | 101% (inactive) |
| c1ccc(-c2nn(-c3ccccc3)[n+](-c3cccc4ccccc34)n2)cc1 | -20.4% (active) |
| CC1C(/C=N/Nc2ccccc2)C(C#N)(C#N)C1(C#N)C#N (stereo not given) | 91.3% (inactive) |
| COC(=O)c1cc2cc(-c3ccc(OC)cc3)cnc2[nH]1 | 17.4% (inactive) |
| O=[N+]([O-])c1ccc(-c2noc(-c3cccs3)n2)cc1 | 56.6% (inactive) |
| COc1ccc(C2C=C(c3ccc(OC)c(OC)c3)N=C3SC=CN32)c(Br)c1 (stereo not given) | 54.5% (inactive) |
| O=C(CSc1nc2ccccc2[nH]1)Nc1cccc(Cl)c1 | 113% (inactive) |
| N#Cc1nc(-c2ccc(F)cc2)oc1S(=O)(=O)N1CCOCC1 | 29% (inactive) |
| O=C(Cc1ccc(/C=C/C(=O)c2ncc[nH]2)cc1)Nc1ccc(F)cc1 | 4.59% (active) |
| CC/C=C/[C@@H]1C=C[C@@H]2CCC[C@H]2[C@@H]1CC[C@H](O)[C@H](C)N | -76.6% (active) |
| O=c1scc(-c2ccc(C(F)(F)F)cc2)s1 | 72.5% (inactive) |
| COc1ccc(C(=O)CSc2nc(-c3cc(OC)ccc3OC)cc(-c3ccc(OC)cc3)c2C#N)cc1 | 105% (inactive) |
| CCCC(=O)NC(c1cccnc1)c1cc(Cl)c2cccnc2c1O (stereo not given) | 30.2% (inactive) |
| CC(C)N=C(N)/N=C(\N)Nc1ccc2ccc3ccccc3c2c1 | -91.1% (active) |
| CCOC(=O)/C(=C\c1ccc2ccccc2c1)P(=O)(OCC)OCC | -13.1% (active) |

| Compound | growth |
| --- | --- |
| CNC(=S)NC(C)(C)C | 111% (inactive) |
| CCCCCCCCCCNC(=O)CCl | 67.8% (inactive) |
| CN1CCN(CC(=O)Nc2ccc3ncnc(Nc4ccc(Oc5cccc(C(F)(F)F)c5)c(Cl)c4)c3c2)CC1 | -61.3% (active) |
| Nc1c(C(=O)Nc2ccccc2)sc2nc3c(cc12)C(=O)CCC3 | 4.62% (active) |
| Cc1ccc(C(=O)Nc2ccc(CNCCN3CCNCC3)c(C(F)(F)F)c2)cc1C#Cc1cnc2cccnn12 | -83% (active) |
| NS(=O)(=O)c1ccc(Nc2nc3n[nH]c(Nc4ccccc4)c3c(=O)[nH]2)cc1 | 108% (inactive) |
| Oc1ccc(/C=N/Nc2nc3ccccc3s2)c(O)c1 | 20.2% (inactive) |
| O=C1c2ccccc2C(=O)c2c(N=Nc3sc(=O)[nH]c3S)cccc21 | 104% (inactive) |
| Cc1cc2c(C)c3cc(C)c(N)cc3nc2cc1N | -5.78% (active) |
| Cc1cc2nc(CS)[nH]c2cc1C | 85.2% (inactive) |
| COC(=O)c1cc(Cl)cc([N+](=O)[O-])c1O | 95.3% (inactive) |
| COc1ccc(SC2c3ccc(O)cc3Oc3nc(N)c(C#N)c(N)c32)cc1 (stereo not given) | 89.6% (inactive) |
| COc1ccc(C(=O)/C=C/c2cc(C(=O)c3cc(OC)c(OC)c(OC)c3)ccc2OC)cc1 | 47.2% (inactive) |
| Cc1nc(/N=C(\N)NC(=O)Nc2cccc([N+](=O)[O-])c2)sc1C | 11.6% (inactive) |
| O=C(Cn1c2ccccc2c2ccncc21)N/N=C/c1cc(O)c(O)c(O)c1 | 111% (inactive) |
| C[C@]12C=CC(=O)C=C1[C@@H](F)C[C@@H]1[C@@H]2[C@@H](O)C[C@@]2(C)[C@H]1CC[C@]2(O)C(=O)CO | 123% (inactive) |
| Cc1nn(-c2ccccc2)c2nc3c(c(-c4ccc(Cl)cc4)c12)CNC1(CCSCC1)N3 | 93.1% (inactive) |
| O=c1c2cc(Br)cc(Br)c2nc(-c2ccc(Cl)cc2)n1/N=C\c1ccccc1F | 79.1% (inactive) |
| CC(=O)Oc1ccc(OC(C)=O)c2ccccc12 | -53.2% (active) |
| OCCNC(=S)Nc1ccc(-c2nc(N3C[C@H]4CC[C@@H](C3)O4)c3cccn3n2)cc1 | -24.6% (active) |
